# Measurements: PubChem BioAssay AID686978 (National Center for Advancing Translational Sciences (NCATS), 2013)
# Several values for one entry are separate records, joined by “and”; a condition that tells them apart may be missing. Equal entries are not always repeated. In all, about 420,000 compounds went through this assay and about 64,000 (15%) were called active. Roughly 27% stayed inconclusive and do not appear here. The call rests on the fitted dose curve; in most records, active means well fitted inhibition curve with a large enough effect; inconclusive means small, poorly fitted or top-dose-only effect; inactive means flat fitted curve, though single readings scatter. These entries were drawn from the full list. A call without a number means that no potency is given here.
# Experiment: qHTS for Inhibitors of human tyrosyl-DNA phosphodiesterase 1 (TDP1): qHTS in cells in absence of CPT; further: nearly all actives have a fitted effect of over 55% in size
# Settings: DT40 Tdp1-/- hTDP1 cells, no CPT, ATP luminescence, 48 h; activity change, negative = growth inhibition: at 46.2 µM (top of the series)
# Summary of the method: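 Camptothecin absent (DMSO only). Human TDP1-complemented DT40 knockout cells, 400 cells/well, 37 °C for minimum 48 hr; ATP measured via CellTiter-Glo, 30 min dark incubation, luminescence.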
# Potency means the concentration at half of the fitted maximal effect.
row,SMILES,Potency
1,CC(=O)Nc1ccc(-c2cn3cccnc3n2)cc1,inactive
2,O=C1c2ccccc2-c2ccccc2NC1O (stereo unspecified),inactive
3,Cc1ccc2cccc(NC(=O)c3ccc(OC(C)C)cc3)c2n1,29.1 µM (active)
4,CC(C)NC(=O)N1CCN(c2ccncc2S(=O)(=O)N2CCCCC2)CC1,inactive
5,S=c1[nH]nc2c3c4c(sc3ncn12)CCCC4,inactive
6,CCn1c(SCC(=O)Nc2ccc3c(c2)OCCO3)nnc1-c1ccncc1,inactive
7,O=C(N/N=C/c1ccc(OCC2COCCO2)cc1)c1ccc(Br)cc1 (stereo unspecified),18.4 µM (active)
8,N#Cc1ccc(C(c2ccc(C#N)cc2)n2cncn2)cc1,inactive
9,Cc1ccc(O)c(/C=N/NC(=O)COc2ccc3c(C)cc(=O)oc3c2)c1,16.4 µM (active)
10,O=C(NC1CCCCC1)c1ccc(CNc2c(N3CCOCC3)c(=O)c2=O)cc1,inactive
11,N#Cc1ccc(COC(=O)Cn2nnc(-c3ccccc3)n2)cc1,inactive
12,O=S(=O)(c1cccc(Cn2nnc(-c3ccc(F)cc3)n2)c1)N1CCOCC1,20.6 µM (active)
13,Cc1ccc(Oc2cnn(-c3ccccc3)c(=O)c2Br)cc1,inactive
14,O=C(NNC1=C(C(=O)C(F)(F)F)CCC1)c1ccncc1,1.64 µM (active)
15,Cc1nn(Cc2ccccc2)c2c1C(c1ccccc1)C(C#N)=C(N)O2 (stereo unspecified),25.9 µM (active)
16,COc1ccc(C)cc1NC(=O)CN(C)S(=O)(=O)c1ccc2c(c1)n(C)c(=O)c(=O)n2C,inactive
17,Cc1cccc(CNC(=O)c2cnn(-c3nccc(-c4ccccc4F)n3)c2C2CC2)n1,inactive
18,Cc1cc(NC(=O)OC(C)C)ccc1-c1ccc(NC(=O)OC(C)C)cc1C,inactive
19,Cc1nc2ccc(NC(=O)C3CCCCC3)cc2s1,inactive
20,COc1ccc(NC(=O)c2cc3cc(C)ccc3n2C)cc1,inactive
21,C/C=N/N(c1ccccc1)c1ccccc1,inactive
22,CCc1nnc(NS(=O)(=O)c2ccc(NC(=S)NC(=O)c3cccs3)cc2)s1,inactive

row,SMILES,Potency
1,Cc1cccc(C)c1Nc1c(-c2ccccc2O)nc2ncccn12,18.4 µM (active) and 23.1 µM (active)
2,CC(=O)Oc1cccc(N2C(=O)CC(Nc3ccc(N4CCOCC4)cc3)C2=O)c1 (stereo unspecified),inactive
3,O=C(O)c1ccc(COCC(F)(F)F)cc1,inactive
4,O=C(O)c1ccn(COc2ccc(Br)cc2)n1,inactive
5,CCc1cccc(C)c1NC(=O)CSc1nnc(-c2ccco2)n1N,inactive
6,O=C(Oc1ccccc1)Oc1ccc2c(c1)oc(=O)c1ccccc12,inactive
7,Cc1ccc(N(Cc2cc3ccccc3[nH]c2=O)C(=O)c2cccs2)cc1,14.6 µM (active)
8,O=C(COc1ccccc1F)NC1CC1,inactive
9,Cc1ccnc(NC(=O)c2ccco2)n1,inactive
10,C=CCC1=C/C(=C\c2c(N)n3nc(CC(=O)N4CCOCC4)sc3nc2=O)C=C(OC)C1=O,inactive
11,O=[N+]([O-])c1cc(S(=O)(=O)Nc2cccc(Cl)c2)ccc1N=Nc1c(O)[nH]c2ccccc12,25.9 µM (active)
12,CC(=O)Nc1ccc(N2C(=O)CC(Sc3nccc(C)n3)C2=O)cc1 (stereo unspecified),inactive
13,CC(C)c1ccc(NC(=O)C2CCCN(S(=O)(=O)c3cccnc3)C2)cc1 (stereo unspecified),7.31 µM (active)
14,COc1cc2c(cc1OC)C(Nc1ccc(S(N)(=O)=O)cc1)=NC(C)(C)C2,inactive
15,CC(CN1CCOCC1)OC(=O)c1ccc(Cl)cc1Cl (stereo unspecified),inactive
16,CC(C)CNC(=O)/C=C/C(=O)O,inactive
17,COc1ccc(C)cc1NC(=O)CNCc1cccs1,inactive
18,CCC(C(=O)Nc1ccc2c(c1)OCCO2)c1ccccc1 (stereo unspecified),inactive
19,COc1cccc(NC(=O)C2c3cc(OC)c(OC)cc3C(=O)N(C)C2c2cccnc2)c1 (stereo unspecified),inactive
20,Cc1ccc(C(NC(=O)N2CCCC2)C(Cl)(Cl)Cl)cc1F (stereo unspecified),20.6 µM (active)
21,Cc1ccc(C(=O)NC(=S)Nc2ccc(N3CCOCC3)cc2)cc1,29.1 µM (active)
22,CNc1nc(Nc2ccc(C)c(Cl)c2)nc(N)c1[N+](=O)[O-],6.51 µM (active)

row,SMILES,Potency
1,COc1ccc(NS(=O)(=O)c2cccc(C(=O)NCCc3ccc(S(N)(=O)=O)cc3)c2)cc1,inactive
2,CCCCNC(=O)C(C)N(CCN(C)C)C(=O)CCCN1C(=O)NC(c2ccc(Cl)cc2)C(C(=O)OCc2ccccc2)=C1C (stereo unspecified),18.4 µM (active)
3,C[C@H](NC(=O)c1nc[nH]c1C(=O)NCC(=O)OC(C)(C)C)C(=O)OCc1ccccc1,inactive
4,Cc1cc(C)cc(OCC(=O)Nc2cc(NC(=O)COc3cc(C)cc(C)c3)cc(C(=O)O)c2)c1,inactive
5,C/C(=N/OC(=O)c1ccc(Br)cc1)c1ccc(C)cc1,inactive
6,CN(C)C(=O)c1ccc2c(c1)C1C3CCC(C3)C1C(c1ccccc1)N2 (stereo unspecified),18.4 µM (active)
7,CC(C(=O)N1CCN(c2ccccc2F)CC1)c1ccc([N+](=O)[O-])cc1 (stereo unspecified),inactive
8,Cc1cc2c(cc1C)C(c1cccc(OC(C)C)c1)CC(=O)N2 (stereo unspecified),23.1 µM (active)
9,COCCNS(=O)(=O)c1cc(Br)ccc1OC,inactive
10,CC1(C)CC(=O)c2cc(OCC(=O)NCC3CCCO3)ccc2O1 (stereo unspecified),inactive
11,CCCCNC(=O)N1CCN(S(C)(=O)=O)CC1,inactive
12,CC(C)(C)OC(=O)N1CCC(C(=O)NNC(=O)c2ccc(Cl)cc2Cl)CC1,inactive
13,COc1ccc(NC(=O)CSc2nnc(C3CC3)n2C)cc1S(=O)(=O)N1CCCCC1,inactive
14,O=C(COC(=O)c1cccc(Cl)c1)NC1CCCCCCC1,inactive
15,CCn1c(SCC(=O)Nc2ccc(Br)cc2)nc2sc3c(c2c1=O)CCN(C)C3,inactive
16,COc1ccc(Cc2nnc(SCC(=O)Nc3ccc(C)c(Cl)c3)[nH]c2=O)cc1,inactive
17,O=C(Nc1ccc(S(=O)(=O)Nc2nccs2)cc1)c1cc(=O)[nH]c2ccccc12,inactive
18,CCOC(=O)C1(C)NC(c2ccco2)C2C(=O)N(c3ccccc3)C(=O)C21 (stereo unspecified),inactive
19,CNS(=O)(=O)c1cnccc1N1CCN(c2cccc(C)c2)CC1,inactive
20,O=C(O)C1OC(C(=O)O)C2C1C(F)(F)C2(F)F (stereo unspecified),inactive
21,NC(=O)CSC1=Nc2ccccc2C2=NC(CCC(=O)NCc3ccc(F)cc3)C(=O)N12 (stereo unspecified),inactive
22,CCOc1ccc2nc(NCCNC(=O)C(C)(C)C)c(C)cc2c1,inactive

row,SMILES,Potency
1,CN(C)C(=O)c1cc(Br)ccc1Cl,inactive
2,O=C(O)C(O)[C@@](O)(Cc1ccc(O)cc1)C(=O)O (stereo partly specified),inactive
3,COc1ccc(OCCCC(=O)OC(C)C(=O)Nc2ccccc2[N+](=O)[O-])cc1 (stereo unspecified),inactive
4,O=C(c1ccncc1)N1CCN(S(=O)(=O)c2cc(C(F)(F)F)cc(C(F)(F)F)c2)CC1,inactive
5,COCCCN1C(=O)C(=O)/C(=C(/O)c2ccc(S(=O)(=O)N3CCOCC3)cc2)C1c1ccc(F)cc1 (stereo unspecified),inactive
6,CCCCc1ccc(NC(=S)NCCCN2CCOCC2)cc1,inactive
7,COc1ccccc1CNC(=O)Cn1nc(C)c2nn(-c3ccc(Cl)cc3)c(C)c2c1=O,23.1 µM (active)
8,C/C(CC(O)(/C=N/O)c1ccccc1)=N\O (stereo unspecified),inactive
9,CC(C)(C)C(=O)NC1CC2CCCC(C1)N2C(=O)Nc1ccccc1F (stereo unspecified),inactive
10,O=S1(=O)CCN(Cc2ccccc2Cl)CC1,inactive
11,Cc1cc(C)c2c(-n3cccc3)c(C(=O)NNS(=O)(=O)c3ccc(F)cc3)sc2n1,inactive
12,CN=C(NC#N)NCCSCc1nc[nH]c1C,inactive
13,S=c1[nH]nc(NCCc2ccccc2)s1,inactive
14,COc1ccc2sc(-c3ccc(N(C)C)cc3)c(-c3ccc4cc[nH]c4c3)c2c1,inactive
15,Cn1cccc1-c1nc2ccccc2n1C,inactive
16,CC(C)(C)c1ccc(S(=O)(=O)NC(=O)C2(C)CCN2C(=O)CC2CC2)cc1 (stereo unspecified),inactive
17,COc1ccc(Cn2c(=O)oc3ccccc32)cc1,inactive
18,COC(=O)C1=C(C(=O)c2ccc(C)cc2)C(c2ccccc2)n2nnnc2N1 (stereo unspecified),inactive
19,CC(=O)N(C)c1ccc(NC(=O)Nc2cccc3ccccc23)cc1,inactive
20,COC(=O)c1cc(C(=O)NC(C)C2CC3CCC2C3)cc([N+](=O)[O-])c1 (stereo unspecified),20.6 µM (active)
21,COc1ccc(Nc2cc(Sc3ccc(OC)cc3)ncn2)cc1,16.4 µM (active)
22,Cc1cc(=O)c2ccc(NC(=O)c3ccccc3)cc2[nH]1,inactive

row,SMILES,Potency
1,CCOC(CNC(=O)C(=O)NCC(c1ccco1)N1CCN(c2ccc(OC)cc2)CC1)OCC (stereo unspecified),inactive
2,O=C(c1ccc(Cn2cc([N+](=O)[O-])cn2)o1)N1CCCC1,inactive
3,CCc1noc(C)c1C(=O)N1CCCSC1=Nc1ccccc1OC,inactive
4,O=C(COc1ccccc1F)Nc1nc(-c2ccccn2)cs1,4.61 µM (active)
5,O=C1[C@@H]2C(Cc3ccc(O)cc3)NC3(C(=O)Nc4ccc(F)cc43)[C@@H]2C(=O)N1c1ccc(F)cc1 (stereo partly specified),inactive
6,CCOc1cc(/C=N/NC(=O)OC)ccc1OCCSc1ccc(Cl)cc1,inactive
7,Cc1noc(C)c1COC(=O)Cn1c(C)nc2ccccc21,inactive
8,Cc1csc2nc(COC(=O)c3ccccc3NC(=O)c3ccccc3Cl)cc(=O)n12,11.6 µM (active)
9,CC1CCN(C(=O)c2ccccc2NC(=O)Cc2ccccc2)CC1,inactive
10,CCN(CC)S(=O)(=O)c1ccc(Cl)c(C(=O)NC(C)C(c2cccs2)N2CCCC2)c1 (stereo unspecified),14.6 µM (active)
11,O=C(Nc1ccccc1)N1CCC(C(=O)N2CCN(Cc3ccccc3)CC2)CC1,inactive
12,CC(C)COC(=O)c1ccc(NC(=O)C2C3C=CC(C3)C2C(=O)O)cc1 (stereo unspecified),inactive
13,COc1ccc(C2=NO[C@@H]3C(=O)N(Cc4ccccc4)C(=O)[C@H]23)cc1OC,inactive
14,NNC(=O)C1CCCn2c1nc1sc3c(c1c2=O)CCCC3 (stereo unspecified),inactive
15,CCCC(=O)C1CCN(Cc2ccccc2)CC1,inactive
16,CC(Oc1ccccc1)C(=O)Nc1oc(-c2ccco2)c(-c2ccco2)c1C#N (stereo unspecified),inactive
17,CCc1nc2ccc(C(=O)N(C)CCN(C)C)cn2c1N(CC)CCOC,inactive
18,Clc1ccc(-c2csc(-c3ccncc3)n2)cc1,inactive
